# Values of other authors as cited in PubChem BioAssay AID977610.
# Out of some 3,600 compounds screened, about 3,600 (100%) were called active. The limit is not given here; nearly all actives have Ki up to about 18000 µM. So high a share suggests a set chosen from earlier hits. This is one part of the list. Where a SMILES comes first, the peptide text is derived from it. Square brackets hold non-standard residues; d marks the D form. Residues, ends and D or L forms follow the SMILES beside them. Peptide text beside a SMILES is read from it. The star is where a group is joined. Orn(CH(NH2)2) = NC(N)NCCC[C@H](N)C(=O)O; Bz = O=C(c1ccccc1)*
# Experiment: PubChem AID 977610
# Settings: PDB protein-ligand complexes, literature Ki
molecule,measurement,setting,value
C#C[C@@H]1N[C@@H](C)[C@@H](O)[C@H]1O,Ki,"protein: Alpha-L-fucosidase Fuc2970, PDB entry 4pct",0.07 µM (active)
NC(N)NCCCNC(=O)[C@@H]1CCCCN1C(=O)[C@@H](CC1CCCCC1)NCC(=O)O,Ki,"protein: bovine trypsin, PDB entry 1k1o",0.675 µM (active)
Nc1[nH]c(=S)nc2[nH]ncc12,Ki,"protein: PDE10A2, PDB entry 4lkq",450 µM (active)
NC(N)NCCCC[C@H](N)[P+](O)(O)O,Ki,"protein: M1 family aminopeptidase, PDB entry 4k5l",11 µM (active)
NC(N)NCCC[C@H](N)[P+](O)(O)O,Ki,"protein: M1 family aminopeptidase, PDB entry 4k5m",193 µM (active)
C[C@@H]1N[C@@H](C#Cc2ccccc2)[C@H](O)[C@@H]1O,Ki,"protein: Alpha-L-fucosidase Fuc2970, PDB entry 4pcs",0.014 µM (active)
C[C@H](NC(=O)[C@H](C)NC(=O)[C@H](Cc1cc(-c2ccccc2)no1)C[P+](O)(O)c1ccc(Br)cc1)C(N)=O,Ki,"protein: Macrophage metalloelastase (F171D mutation), PDB entry 4gr8",0.0147 µM (active)
C[C@H](NC(=O)[C@H](C)NC(=O)[C@H](Cc1cc(-c2ccc(-c3cccc(Cl)c3)cc2)no1)C[P+](O)(O)c1ccc(Br)cc1)C(N)=O,Ki,"protein: Macrophage metalloelastase (F171D mutation), PDB entry 4gr0",0.00028 µM (active)
N=Cc1nc(N2CCOCC2)nc(N(Cc2ccc(Cl)cc2)C2CCCCC2)n1,Ki,"protein: CATHEPSIN L1, PDB entry 4axm",0.013 µM (active)
C[C@H](NC(=O)[C@H](CO)N[C@H](O)CSCCNC(=O)CCNC(=O)[C@H](O)C(C)(C)CO[P+](O)(O)O[P+](O)(O)OCc1oc(-n2cnc3c(N)ncnc32)c(O)c1O[P+](O)(O)O)C(=O)N[C@@H](CO)C(=O)N[C@@H](CCC(=O)O)C(=O)O,Ki,"protein: N-terminal acetyltransferase A complex subunit nat1, PDB entry 4kvm",8.9 µM (active)
H-PLSFLV-OH,Ki,"protein: LSD1-CoREST complex, PDB entry 3zmv",55 µM (active)
H-PTSII-OH,Ki,"protein: CFTR Associated Ligand (CAL) PDZ domain, PDB entry 4joh",450 µM (active)
CC(C)C[C@H](NC(=O)[C@@H](NC(=O)CNC(=O)c1ccccc1)C(C)C)C(=O)N[C@@H](CCCCN)C(=O)N[C@@H](CCC(=O)O)C(=O)N[C@@H](Cc1ccc(O)cc1)C(=O)NCC(=O)N[C@H](C(=O)O)C(C)C (Bz-GVLKEYGV-OH),Ki,"protein: NAD-DEPENDENT PROTEIN DEACYLASE SIRTUIN-5, MITOCHONDRIAL zebrafish Sirtuin 5, PDB entry 4uub",17.2 µM (active)
H-PKSFLV-OH,Ki,"protein: LSD1-CoREST complex, PDB entry 3zmu",49.6 µM (active)
CC[C@H](C)[C@H](NC(=O)[C@@H](NC(=O)[C@H](CO)NC(=O)[C@@H](N)CC(=O)O)[C@@H](C)CC)C(=O)O (H-DSII-OH),Ki,"protein: CFTR Associated Ligand (CAL) PDZ domain, PDB entry 4k72",1000 µM (active)
O=[N+]([O-])c1ccc(NNC(=S)Nc2ccc(F)cc2)c([N+](=O)[O-])c1,Ki,"protein: GTPase HRas(T35S mutant), PDB entry 2lwi",773 µM (active)
CCCCCCc1cccc(NC(=O)[C@H](N)CC[P+](O)(O)O)c1,Ki,"protein: Lipid G protein-Coupled Receptor, PDB entry 3v2w",0.077 µM (active)
CN(C)C(=O)CN[C@@H](C(=O)N1CC[C@H]1C(=O)NCc1ccc(C(N)N)cc1)C1CCCCC1,Ki,"protein: THROMBIN, PDB entry 4bam",0.00114 µM (active)
NC(=O)CN[C@@H](C(=O)N1CC[C@H]1C(=O)NCc1ccc(C(N)N)cc1)C1CCCCC1,Ki,"protein: THROMBIN, PDB entry 4bao",0.00429 µM (active)
NC(N)c1ccc(CNC(=O)[C@@H]2CCN2C(=O)[C@H](NCC(=O)O)C2CCCCC2)cc1,Ki,"protein: THROMBIN, PDB entry 4bah",0.00201 µM (active)
C[C@@H](O)[C@H](N)C(=O)NS(=O)(=O)c1cccc(-c2ccc3[nH]ncc3c2)c1,Ki,"protein: Threonine--tRNA ligase, cytoplasmic, PDB entry 4hwt",50 µM (active)
Cc1cc(-c2nn(C(C)C)c3ncnc(N)c23)cc2ccc(OCc3ccccc3)nc12,Ki,"protein: Mitogen-activated protein kinase 1 (Q103A, C164L mutant), Rat Erk2, PDB entry 4n4s",0.133 µM (active)
CC(=O)NCCCC[C@H](NC(=O)[C@H](CCCN=C(N)N)NC(=O)[C@H](Cc1cnc[nH]1)NC(=O)[C@@H](N)CCCN=C(N)N)C(=O)N[C@H](C(=O)O)C(C)C (H-RHRK(Ac)V-OH),Ki,"protein: Bromodomain-PHD Finger Module of Human Transcriptional Co-Activator CBP, PDB entry 4n3w",315 µM (active)
OC[C@@H]1[C@@H](O[C@@H]2O[C@H](CO)[C@@H](O)[C@H](O)[C@@H]2O)[C@H](O)[C@H](O)c2nccn21,Ki,"protein: GH26 beta-mannanase CjMan26C from Cellvibrio japonicus, PDB entry 4cd5",0.194 µM (active)
same,Ki,"protein: GH113 beta-mannanase AaManA from Alicyclobacillus acidocaldarius, PDB entry 4cd8",1300 µM (active)
COc1ccc([C@H]2[C@H](O)[C@H](O)[C@H](C)N2C)cc1,Ki,"protein: alpha-L-fucosidase, PDB entry 4jfs",5.4 µM (active)
COc1ccc([C@@H]2N[C@@H](C)[C@@H](O)[C@H]2O)cc1,Ki,"protein: alpha-L-fucosidase, PDB entry 4jft",3.5 µM (active)
NC(N=O)NCC[C@H](N)C(=O)O (stereo partly specified),Ki,"protein: Arginase, PDB entry 4iu1",50 µM (active)
COC(=O)CC[C@H](C[C@H](N)C(=O)O)C(=O)O,Ki,"protein: Glutamate receptor ionotropic, kainate 3 GluK3 LBD, PDB entry 4nwc",1.74 µM (active)
CNC(=O)CC[C@H](C[C@H](N)C(=O)O)C(=O)O,Ki,"protein: Glutamate receptor ionotropic, kainate 3 GluK3 LBD, PDB entry 4nwd",3.96 µM (active)
CCCCCCCCCCCCCCCCCCCC(=O)NCCO,Ki,"protein: FATTY ACID-BINDING PROTEIN, EPIDERMAL, PDB entry 4azp",1.26 µM (active)
CCC(CC)[C@H](NC(C)=O)[C@@H]1[C@H](O)[C@@H](C(=O)O)C[C@H]1NC(N)N,Ki,"protein: Human Sialidase Neu2, PDB entry 2f10",330 µM (active)
CC(=O)c1ccc2c(c1)OCCO2,Ki,"protein: PDE10A2, PDB entry 4lm3",1200 µM (active)
OCc1ccc2c(c1)OCCO2,Ki,"protein: PDE10A2, PDB entry 4lm2",940 µM (active)
CCCCCCCC/C=C\CCCCCCC[C@H](O)c1nnc(-c2ccccn2)o1,Ki,"protein: Humanized Variant of Fatty Acid Amide Hydrolase (L192F, F194Y, A377T, S435N, I491V, V495M), PDB entry 3k84",0.003 µM (active)
Cc1ccnc(N)c1[N+](=O)[O-],Ki,"protein: PDE10A2, PDB entry 4mrz",300 µM (active)
O=C(O)C(O)C(=O)O,Ki,"protein: Mandelate racemase, PDB entry 4m6u",1800 µM (active)
Nc1c(CC(=O)O)cccc1C(=O)c1ccc(Br)cc1,Ki,"protein: E. coli sliding clamp, DNA polymerase III subunit beta, PDB entry 4mjq",193 µM (active)
CC(C)C[C@H](NC(=O)[C@H](CCCNC(N)N)NC(=O)[C@@H]1CCCN1)C(=O)N[C@@H](Cc1ccc(O)cc1)C(=O)N[C@@H](CC(C)C)C(=O)N[C@H](C(=O)O)C(C)C (H-P[Orn(CH(NH2)2)]LYLV-OH),Ki,"protein: LSD1-CoREST complex, PDB entry 3zn1",29.1 µM (active)
CC(C)[C@H](NC(=O)[C@H](C)NC(=O)[C@H](Cc1ccccc1)NC(=O)[C@H](CO)NC(=O)[C@H](CCCNC(N)N)NC(=O)[C@@H]1CCCN1)C(=O)O (H-P[Orn(CH(NH2)2)]SFAV-OH),Ki,"protein: LSD1-CoREST complex, PDB entry 3zmz",18 µM (active)
CC(C)C[C@H](NC(=O)[C@H](Cc1ccccc1)NC(=O)[C@H](CO)NC(=O)[C@H](CCCNC(N)N)NC(=O)[C@@H]1CCCN1)C(=O)N[C@H](C(=O)O)C(C)C (H-P[Orn(CH(NH2)2)]SFLV-OH),Ki,"protein: LSD1-CoREST complex, PDB entry 3zmt",28.4 µM (active)
C[C@H](NC(=O)[C@H](C)NC(=O)[C@H](Cc1ccccc1)NC(=O)[C@H](CO)NC(=O)[C@H](CCCNC(N)N)NC(=O)[C@@H]1CCCN1)C(=O)O (H-P[Orn(CH(NH2)2)]SFAA-OH),Ki,"protein: LSD1-CoREST complex, PDB entry 3zn0",10.7 µM (active)
CCCCCC[C@H]([C@H](C)O)n1cnc2c(N)ncnc21,Ki,"protein: Bos taurus Adenosine deaminase (ADA), PDB entry 2z7g",0.00113 µM (active)
COC(=O)N[C@H](C(=O)NN(CCC[C@@]1(O)Cc2ccc(cc2)C/C=C\CNC(=O)[C@H](C(C)C)NC1=O)Cc1ccc(-c2cccnc2)cc1)C(C)(C)C,Ki,"protein: HIV-1 protease, PDB entry 4cpt",0.02 µM (active)
COC(=O)N[C@H](C(=O)NN(CCC[C@@]1(O)Cc2ccc(cc2)C/C=C\CNC(=O)[C@H](C(C)C)NC1=O)Cc1ccc(-c2ccncc2)cc1)C(C)(C)C,Ki,"protein: HIV-1 protease, PDB entry 4cps",0.0054 µM (active)
COC(=O)N[C@H](C(=O)NN(CCC[C@@]1(O)Cc2ccc(cc2)C/C=C\CNC(=O)[C@H](C(C)C)NC1=O)Cc1ccc([C@H]2C=CCS2)cc1)C(C)(C)C,Ki,"protein: HIV-1 protease, PDB entry 4cpx",0.017 µM (active)
